Measured values as given in the supplement of paper PMC9254222.
In all, about 1,100 compounds were measured (“Wnt reporter firefly/Renilla luciferase ratio relative to plate median”: median about 1.1, highest 2% from about 1.6 on). The list comes from a sample in which the highest values are over-represented; it also holds similar structures and randomly drawn compounds.

Test system: HEK293T (UBE3A T485A transfected, BAR Wnt reporter)
Test: Wnt reporter firefly/Renilla luciferase ratio relative to plate median (fold (linear ratio)); higher = more Wnt/beta-catenin reporter activation
Details: 24 h
Procedure, shortened: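 Chemicals were robotically dosed at 0.01–100 uM for 24 h onto HEK293T cells, starting four hours after transfection with a BAR firefly luciferase Wnt reporter, TK-Renilla and an expression plasmid. The cells had been plated at 4500 cells/well in DMEM with 10% FBS at 37°C and 5% CO2. Following a Dual-Glo luciferase readout, the firefly/Renilla ratio served as the Wnt activity measure and raw Renilla as the cell health measure, both median-centred on each plate. Each value is the mean of four biological replicates.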

Structure (SMILES) | Wnt reporter firefly/Renilla luciferase ratio (concentration: 0.1 uM) | Wnt reporter firefly/Renilla luciferase ratio (concentration: 1 uM) | Wnt reporter firefly/Renilla luciferase ratio (concentration: 10 uM) | Wnt reporter firefly/Renilla luciferase ratio (concentration: 100 uM) | Wnt reporter firefly/Renilla luciferase ratio (concentration: 0.01 uM)
CCN(CC)CCO [N,N-Diethylethanolamine] | 1.01 | 1.07 | 0.956 | 1.44 | –
COC(=O)c1c(C(F)F)nc(C(F)(F)F)c(C2=NCCS2)c1CC(C)C [Thiazopyr] | 0.899 | 0.947 | 0.872 | 0.82 | 0.815
CCOP(=S)(OCC)Oc1nc(Cl)c(Cl)cc1Cl [Chlorpyrifos] | 1.11 | 1.01 | 0.926 | 1.12 | –
CCCN(CCC)c1c([N+](=O)[O-])cc(C(C)C)cc1[N+](=O)[O-] [Isopropalin] | 1.07 | 1.04 | 1.11 | 1.31 | –
O=C(O)C(F)(F)C(F)(F)C(F)(F)C(F)(F)C(F)(F)C(F)(F)C(F)(F)C(F)(F)F | 1.29 | 0.95 | 1.12 | 0.369 | –
CC(C)(C)C(O)/C(=C\c1ccc(Cl)cc1Cl)n1cncn1 (configuration not stated) [Diniconazole] | 1.05 | 0.977 | 0.744 | – | 1.09
Cc1ccc(N)cc1 [4-Methylaniline] | 1.14 | 1.18 | 1.34 | 1.79 | –
CN(C)C(=O)Nc1ccc(Cl)cc1 [Monuron] | 0.888 | 0.901 | 1.09 | 1.04 | –
CCOP(=O)(OCC)Oc1nc(Cl)c(Cl)cc1Cl [Chlorpyrifos oxon] | 0.876 | 1.02 | 0.861 | 0.591 | 0.967
CN(C)C(=O)Nc1cccc(C(F)(F)F)c1 [Fluometuron] | 1.43 | 1.1 | 0.996 | 1.04 | 1.3
C=CC(N)=O [Acrylamide] | 0.86 | 0.905 | 0.839 | 1.1 | –
CCCCCCCc1ccc(O)cc1 [4-Heptylphenol] | 0.655 | 0.978 | 1.2 | 1.01 | –
COc1ccc(C)cc1N [2-Methoxy-5-methylaniline] | 1.14 | 1.31 | 1.26 | 1.29 | –
O=S(=O)([O-])C(F)(F)C(F)(F)C(F)(F)C(F)(F)C(F)(F)C(F)(F)F.[K+] | 1.21 | 0.967 | 1.07 | 1.21 | –
Clc1ccc(C(c2ccccc2Cl)C(Cl)(Cl)Cl)cc1 (configuration not stated) | 0.989 | 0.858 | 0.978 | 1.08 | –
Nc1ccc([N+](=O)[O-])cc1 [4-Nitroaniline] | 1.19 | 0.817 | 0.602 | 0.574 | –
COP(=O)(OC)OC=C(Cl)Cl [Dichlorvos] | 1.67 | 1.4 | 1.34 | 1.21 | 1.2

Structure (SMILES) | Wnt reporter firefly/Renilla luciferase ratio (concentration: 0.1 uM) | Wnt reporter firefly/Renilla luciferase ratio (concentration: 1 uM) | Wnt reporter firefly/Renilla luciferase ratio (concentration: 10 uM) | Wnt reporter firefly/Renilla luciferase ratio (concentration: 100 uM) | Wnt reporter firefly/Renilla luciferase ratio (concentration: 0.01 uM)
CCOC(=O)C(C)OC(=O)c1cc(Oc2ccc(C(F)(F)F)cc2Cl)ccc1[N+](=O)[O-] (configuration not stated) [Lactofen] | 1.3 | 1.14 | 1.16 | 0.261 | 1.04
c1ccc(OP(Oc2ccccc2)Oc2ccccc2)cc1 [Triphenyl phosphite] | 0.971 | 1.06 | 1 | 1.26 | –
CC(C)(C)C(O)(CCc1ccc(Cl)cc1)Cn1cncn1 (configuration not stated) [Tebuconazole] | 1.04 | 0.915 | 0.972 | 0.461 | –
Cc1cc(C)cc(C)c1 [1,3,5-Trimethylbenzene] | 1.01 | 1.15 | 1.05 | 1.12 | –
C=CC(=O)NCNC(=O)C=C [N,N'-Methylenebisacrylamide] | 0.951 | 0.999 | 1.03 | 1.21 | –
O=C(O)C(F)(F)C(F)(F)C(F)(F)C(F)(F)C(F)(F)F | 1.16 | 1.48 | 1.38 | 2.14 | –
CNC(=O)Oc1cccc2ccccc12 [Carbaryl] | 1.18 | 1.07 | 0.714 | 0.629 | 0.987
Nc1ccc(Cl)cc1 [4-Chloroaniline] | 1.15 | 1.08 | 0.914 | 0.367 | –
CCOP(=S)(OCC)SCn1c(=O)oc2cc(Cl)ccc21 [Phosalone] | 1.45 | 1.27 | 1.03 | 0.607 | 1.62
CCOc1cccc([C@]2(N3CCN(c4ccccc4)CC3)CC[C@@H](C)CC2)c1.CS(=O)(=O)O | 1.38 | 0.926 | 1.05 | 1.12 | –
CCOC1Oc2ccc(OS(C)(=O)=O)cc2C1(C)C (configuration not stated) [Ethofumesate] | 0.973 | 1.03 | 1.14 | 1.86 | 1.05
c1ccc(NNc2ccccc2)cc1 [1,2-Diphenylhydrazine] | 1.25 | 1.04 | 1.19 | 1.27 | –
CCNc1nc(NC(C)C)nc(SC)n1 [Ametryn] | 0.725 | 0.813 | 1.29 | 0.791 | 0.686
CC(C)Nc1nc(Cl)nc(NC(C)C)n1 [Propazine] | 1.1 | 1.01 | 1.03 | 1.11 | 1.55
CON=C(C(=O)OC)c1ccccc1CON=C(C)c1cccc(C(F)(F)F)c1 [Trifloxystrobin] | 1.03 | 0.939 | 0.327 | – | 0.871
N#Cc1nn(-c2c(Cl)cc(C(F)(F)F)cc2Cl)c(N)c1S(=O)C(F)(F)F (configuration not stated) [Fipronil] | 0.896 | 0.987 | 0.889 | 0.402 | 0.954
N#Cc1cccnc1 [3-Pyridinecarbonitrile] | 0.974 | 1.13 | 1.25 | 1.35 | –
